# PubChem BioAssay (EPA / NIEHS)
# Values joined by “and” are separate entries in the source; they are usually repeats but may differ in a detail not shown here. Equal entries are not always repeated. Results filed as inconclusive are left out. Where a structure was tested more than once in an assay, its records may differ in their call. Active and inactive are the calls of the source. Rule for the calls: active = hit-call score of the fitted dose curve at least 0.9, where 1 is the maximum; inconclusive = response in the unintended direction; inactive = score below 0.9.
# Key:
# [1] = system: zebrafish Androgen Receptor (AR), gene 100005148; assay: ATG_zfAR_XSP1: Attagene TRANS-FACTORIAL Multi-Species (XSP1) HepG2 Assay for zebrafish Androgen Receptor (AR) (AID 2283771)
# How it was run: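 HepG2 cells were transiently transfected with a zebrafish AR-GAL4 reporter system and partially stimulated with 3 nM 6-alpha-fluorotestosterone. Reporter mRNA was measured after 24 h dosing by RT-PCR with capillary electrophoresis, and gain-of-signal was fitted relative to DMSO.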
# [2] = molecular target: zebrafish Estrogen Receptor (ESR1), esr1 (gene 259252) (UniProt P57717); assay: ATG_zfER1_XSP1: Attagene TRANS-FACTORIAL Multi-Species (XSP1) HepG2 Assay for zebrafish Estrogen Receptor (ESR1) (AID 2283772)
# How it was run: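 Trans-activation readout: transfected zebrafish ER-Gal4 drives a UAS reporter in human HepG2 liver cells. After 24 h compound exposure (medium containing 3 nM 6-alpha-fluorotestosterone), induced reporter transcripts were quantified by RT-PCR with capillary electrophoresis, relative to DMSO.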
# [3] = system: zebrafish Estrogen Receptor (ESR2B), gene 317733; assay: ATG_zfER2b_XSP1: Attagene TRANS-FACTORIAL Multi-Species (XSP1) HepG2 Assay for zebrafish Estrogen Receptor (ESR2B) (AID 2283773)
# How it was run: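 HepG2 cells transiently transfected with multiple GAL4-UAS reporter units expressing chimeric zebrafish ER2b-Gal4; 24 h chemical exposure with 3 nM 6-alpha-fluorotestosterone present. Reporter mRNA measured by RT-PCR and capillary electrophoresis; gain of signal fitted versus DMSO.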
# [4] = ACEA_AR_agonist_AUC_viability: ACEA Biosciences xCELLigence Real-Time Cell Analysis on Androgen Receptor Agonism for Viability (AID 2283775);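 for AC50: viability read 80 hours after compound addition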
# How it was run: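 Real-time impedance tracking of 22Rv1 growth, readings every 5 min for 5 h then hourly; area-under-curve viability endpoint at 80 hours, relative to DMSO. Compounds at eight concentrations, 1:4 steps, top 100 uM, n = 2.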
# [5] = ACEA_AR_antagonist_AUC_viability: ACEA Biosciences xCELLigence Real-Time Cell Analysis on Androgen Receptor Antagonism for Viability (AID 2283776);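 note: 22Rv1 human prostate cancer cells growing on impedance electrode plates; hits lower the growth signal relative to DMSO meaning cytotoxicity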
# How it was run: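 Viability endpoint from label-free cell-index monitoring: 22Rv1 cultures treated with an eight-point 1:4 dilution series starting at 100 uM final, AUC at 80 h fitted against DMSO.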
# [6] = system: frog Estrogen Receptor (ESR1), gene 398734; assay: ATG_frER1_XSP1: Attagene TRANS-FACTORIAL Multi-Species (XSP1) HepG2 Assay for frog Estrogen Receptor (ESR1) (AID 2283777)
# How it was run: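 Read-out: fluorescent reporter mRNA via RT-PCR, HpaI digestion and capillary electrophoresis, after 24 h chemical exposure of transiently transfected human HepG2 cells expressing exogenous NR-Gal4 chimeras. DMSO served as baseline for positive-direction fitting.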
# [7] = system: zebrafish Estrogen Receptor (ESR2A), gene 317734; assay: ATG_zfER2a_XSP1: Attagene TRANS-FACTORIAL Multi-Species (XSP1) HepG2 Assay for zebrafish Estrogen Receptor (ESR2A) (AID 2283778)
# How it was run: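 HepG2 cells transiently transfected with multiplexed GAL4-UAS reporter units and chimeric NR-GAL4 receptors; 24 h compound exposure with 3 nM 6-alpha-fluorotestosterone present. Reporter mRNA quantified by RT-PCR and capillary electrophoresis, gain-of-signal fitted relative to DMSO.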
# [8] = molecular target: Luciferin 4-monooxygenase (Photinus pyralis) (UniProt P08659); assay: CCTE_Simmons_QuantiLum_inhib_2: CCTE's Firefly Luciferase Inhibition Assay, Simmons Lab (AID 2283767);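 for AC50: potency for inhibitors that lower luciferase luminescence relative to DMSO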
# How it was run: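 Luminescence loss relative to DMSO vehicle defines inhibition; detection reagent containing 150 uM D-luciferin and 147 uM dATP (final, pH 7.8) is injected immediately before each read. Enzyme is preincubated with an 8-point titration (5 nM–87.5 uM final) for 30 min at 37C.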
# [9] = system: chicken Androgen Receptor (AR), gene 422165; assay: ATG_chAR_XSP1: Attagene TRANS-FACTORIAL Multi-Species (XSP1) HepG2 Assay for chicken Androgen Receptor (AR) (AID 2283768)
# How it was run: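 HepG2 cells transiently transfected with multiplexed GAL4-UAS reporter units expressing chimeric chicken AR-Gal4; 3 nM 6-alpha-fluorotestosterone for partial AR stimulation; 24 h after dosing, reporter mRNA by RT-PCR and capillary electrophoresis, gain-of-signal versus DMSO.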
# [10] = system: frog Androgen Receptor (AR), gene 399456; assay: ATG_frAR_XSP1: Attagene TRANS-FACTORIAL Multi-Species (XSP1) HepG2 Assay for frog Androgen Receptor (AR) (AID 2283770)
# Sequence of zebrafish Estrogen Receptor (ESR1), esr1 (gene 259252) (P57717 whole entry, looked up, the tested form may be a part): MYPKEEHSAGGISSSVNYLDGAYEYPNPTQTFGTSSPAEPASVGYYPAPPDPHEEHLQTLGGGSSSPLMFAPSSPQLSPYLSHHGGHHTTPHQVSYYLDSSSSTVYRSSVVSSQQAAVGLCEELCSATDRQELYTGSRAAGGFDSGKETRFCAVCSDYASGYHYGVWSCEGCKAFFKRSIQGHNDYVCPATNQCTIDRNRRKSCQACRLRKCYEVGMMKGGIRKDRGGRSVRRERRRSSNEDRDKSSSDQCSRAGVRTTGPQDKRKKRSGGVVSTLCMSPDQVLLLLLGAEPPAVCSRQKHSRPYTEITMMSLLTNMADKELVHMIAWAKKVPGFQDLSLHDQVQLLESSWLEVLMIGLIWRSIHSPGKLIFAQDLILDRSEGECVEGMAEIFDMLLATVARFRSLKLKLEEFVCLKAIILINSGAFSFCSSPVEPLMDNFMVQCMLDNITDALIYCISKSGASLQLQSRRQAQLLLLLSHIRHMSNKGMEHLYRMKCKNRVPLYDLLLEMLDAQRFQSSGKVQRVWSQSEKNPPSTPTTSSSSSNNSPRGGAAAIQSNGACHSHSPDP
# Sequence of Luciferin 4-monooxygenase (Photinus pyralis) (P08659 whole entry, looked up): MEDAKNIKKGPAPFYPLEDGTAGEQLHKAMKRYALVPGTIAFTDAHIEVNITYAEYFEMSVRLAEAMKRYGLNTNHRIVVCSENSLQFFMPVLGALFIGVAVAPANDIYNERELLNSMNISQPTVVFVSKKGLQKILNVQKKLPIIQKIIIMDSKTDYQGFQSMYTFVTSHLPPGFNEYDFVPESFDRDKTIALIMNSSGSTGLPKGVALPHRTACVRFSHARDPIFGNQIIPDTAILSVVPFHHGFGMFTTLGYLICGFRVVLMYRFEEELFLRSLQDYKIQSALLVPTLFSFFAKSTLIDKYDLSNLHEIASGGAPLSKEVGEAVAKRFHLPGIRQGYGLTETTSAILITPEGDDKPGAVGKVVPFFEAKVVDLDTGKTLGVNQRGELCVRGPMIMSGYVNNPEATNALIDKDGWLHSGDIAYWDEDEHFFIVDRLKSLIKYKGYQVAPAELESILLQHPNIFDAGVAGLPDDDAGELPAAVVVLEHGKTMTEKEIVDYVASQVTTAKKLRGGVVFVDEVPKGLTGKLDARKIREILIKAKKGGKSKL
smiles,measurement,setting,value
CCCCC(CC)CN1C(=O)C2C3C=CC(C3)C2C1=O (stereo unspecified),outcome,[1],inactive
same,outcome,[2],inactive
same,AC50,[3],27.4 µM (active)
same,AC50,[4],81.6 µM (active)
same,AC50,[5],56.8 µM (active)
same,outcome,[6],inactive
same,outcome,[7],inactive
C=CCOC(Cn1ccnc1)c1ccc(Cl)cc1Cl (stereo unspecified),outcome,[1],inactive
same,outcome,[2],inactive
same,AC50,[3],20.5 µM (active)
same,AC50,[4],66.4 µM (active)
same,AC50,[6],3.63 µM (active)
same,outcome,[7],inactive
N[C@@H](Cc1cc(I)c(Oc2ccc(O)c(I)c2)c(I)c1)C(=O)O,outcome,[8],inactive
same,AC50,[4],12.5 µM (active)
same,AC50,[5],9.7 µM (active)
CCCOC(=O)c1ccc(C(=O)OCCC)nc1,outcome,[8],inactive
same,outcome,[4],inactive
O=C(O)c1ccccc1,outcome,[4],inactive
CC1(C)C(C=C(Cl)Cl)C1C(=O)OCc1cccc(Oc2ccccc2)c1 (stereo unspecified),outcome,[9],inactive
same,outcome,[1],inactive
same,outcome,[2],inactive
same,AC50,[3],19.8 µM (active)
same,AC50,[4],30.8 µM (active)
same,outcome,[6],inactive
same,outcome,[7],inactive
O=C(Nc1ccc([N+](=O)[O-])cc1Cl)c1cc(Cl)ccc1O,outcome,[8],inactive
same,AC50,[4],0.723 µM (active)
S=C(S)NCCNC(=S)S.[Mn+2].[S-]C([S-])=NCCN=C([S-])[S-].[Zn+2],AC50,[8],22.6 µM (active) [middle of 4 runs]
same,outcome,[8],inactive
CCCCOCCOCCOCc1cc2c(cc1CCC)OCO2,outcome,[8],inactive
same,AC50,[4],65 µM (active)
same,AC50,[5],50 µM (active)
CSC(=O)c1cccc2nnsc12,outcome,[8],inactive
CCN(CC)C(=O)c1cccc(C)c1,outcome,[4],inactive
Oc1ccc(C(c2ccc(O)cc2)C(Cl)(Cl)Cl)cc1,outcome,[8],inactive
same,outcome,[2],inactive
same,AC50,[3],0.131 µM (active)
same,AC50,[4],20.9 µM (active)
same,AC50,[7],0.106 µM (active)
C#C[C@]1(O)CC[C@H]2[C@@H]3CCC4=CC(=O)CC[C@@H]4[C@H]3CC[C@@]21CC,AC50,[1],1.12 nM (active) and 0.357 nM (active)
same,outcome,[2],inactive
same,AC50,[3],0.451 µM (active)
same,outcome,[3],inactive
same,AC50,[5],0.357 µM (active)
same,AC50,[6],0.222 µM (active)
same,outcome,[6],inactive
same,AC50,[7],0.349 µM (active)
same,outcome,[7],inactive
c1ccc(Nc2ccccc2)cc1,outcome,[8],inactive
same,AC50,[4],74.8 µM (active)
CC(=O)S[C@@H]1CC2=CC(=O)CC[C@]2(C)[C@H]2CC[C@@]3(C)[C@@H](CC[C@@]34CCC(=O)O4)[C@H]12,outcome,[1],inactive
same,outcome,[2],inactive
same,AC50,[3],82.2 µM (active)
same,outcome,[6],inactive
same,outcome,[7],inactive
CCOC(=O)C(C)Oc1ccc(Oc2nc3ccc(Cl)cc3o2)cc1 (stereo unspecified),AC50,[8],71.3 µM (active)
same,outcome,[4],inactive
same,AC50,[5],36.4 µM (active)
O=C(c1ccc(O)cc1O)c1ccc(O)cc1O,AC50,[8],47.2 µM (active)
same,AC50,[9],0.133 µM (active)
same,AC50,[10],2.75 µM (active)
same,AC50,[2],1.38 µM (active)
same,AC50,[3],0.94 µM (active)
same,AC50,[6],0.544 µM (active)
same,AC50,[7],0.191 µM (active)
CCN(Cc1c(F)cccc1Cl)c1c([N+](=O)[O-])cc(C(F)(F)F)cc1[N+](=O)[O-],AC50,[4],50 µM (active)
S=C([S-])NCCNC(=S)[S-].[Mn+2],outcome,[8],inactive
N#CSCSc1nc2ccccc2s1,AC50,[8],0.435 µM (active)
same,AC50,[4],19.4 µM (active)
same,AC50,[5],15.7 µM (active)
CN(C)C(=O)Nc1ccc(Cl)c(Cl)c1,outcome,[8],inactive
same,outcome,[4],inactive
CC(C)(c1ccc(O)cc1)c1ccc(O)cc1,outcome,[8],inactive
same,AC50,[2],1.26 µM (active)
same,AC50,[3],0.811 µM (active)
same,AC50,[4],41.4 µM (active)
same,AC50,[5],40.9 µM (active)
same,AC50,[6],0.163 µM (active)
same,AC50,[7],0.68 µM (active)
CCCCC(CC)COC(=O)c1ccccc1C(=O)O (stereo unspecified),AC50,[9],26.5 µM (active)
same,outcome,[10],inactive
same,outcome,[1],inactive
same,AC50,[3],62.5 µM (active)
same,outcome,[4],inactive
same,AC50,[6],13.6 µM (active)
same,outcome,[7],inactive
CC(C)CCCCCCc1ccc(O)cc1,outcome,[8],inactive
same,AC50,[2],2.68 µM (active)
same,AC50,[3],0.571 µM (active)
same,AC50,[4],10.7 µM (active)
same,AC50,[5],7.91 µM (active)
same,AC50,[6],0.189 µM (active)
same,outcome,[7],inactive
CCCCOC(=O)[C@@H](C)Oc1ccc(Oc2ccc(C(F)(F)F)cn2)cc1,outcome,[5],inactive
CCSC(=O)N(CC(C)C)CC(C)C,outcome,[5],inactive
